Measurements taken from ChEMBL document CHEMBL1961873, “Compounds: GSK PKIS; Assays: Nanosyn kinase panel” (2012).
“And” between values parts separate entries of the source, which are not always exact repeats. Identical values can stand only once.

The compounds below were run against Mitogen-activated protein kinase 14 (Homo sapiens) (UniProt Q16539). Settings: at 0.1 µM.
Sequence of Mitogen-activated protein kinase 14 (Homo sapiens) (Q16539 whole entry): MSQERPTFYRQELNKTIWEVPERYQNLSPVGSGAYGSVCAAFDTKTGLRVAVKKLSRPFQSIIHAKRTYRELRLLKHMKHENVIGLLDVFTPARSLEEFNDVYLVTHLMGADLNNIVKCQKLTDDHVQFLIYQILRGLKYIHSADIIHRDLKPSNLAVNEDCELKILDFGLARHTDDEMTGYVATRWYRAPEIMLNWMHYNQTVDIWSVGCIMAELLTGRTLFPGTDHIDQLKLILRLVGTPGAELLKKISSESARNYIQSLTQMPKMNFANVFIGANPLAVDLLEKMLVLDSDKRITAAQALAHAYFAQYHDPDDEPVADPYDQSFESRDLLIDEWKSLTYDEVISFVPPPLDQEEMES
Work on `Cc1c2ccc(N(C)c3ccnc(Nc4cccc(S(N)(=O)=O)c4)n3)cc2nn1C` yielded an inhibition of 2.68%.
`CN1CCC(n2cnc(-c3ccc(F)cc3)c2-c2ccnc(NCCO)n2)CC1` showed an inhibition of 66.3%.
With `CS(=O)(=O)CCNCc1ccc(-c2ccc3ncnc(Nc4ccc(OCc5ccccc5)cc4)c3c2)o1` the inhibition was 4.73%.

What follows are compounds tested against Mitogen-activated protein kinase 14 (Homo sapiens) (UniProt Q16539). Settings: at 1 µM.
With `O=C(O[C@H]1CN[C@H](C#Cc2cc3ncnc(Nc4ccc5c(cnn5Cc5ccccc5)c4)c3s2)C1)N1CCOCC1` the inhibition was 0.45%.
Compound `Cn1c(-c2nonc2N)nc2cnccc21` has an inhibition of 6.34%.
`Nc1ncnc2occ(-c3ccc(NC(=O)Nc4cc(C(F)(F)F)ccc4F)cc3)c12` was tested, and the inhibition was 36.6% and 20.3%.
Compound `O=C(Nc1n[nH]c2nnc(-c3cccnc3)cc12)C1CC1` has an inhibition of -1.37%.
`COc1ccc2ncn(-c3cc(O[C@H](C)c4ccccc4C(F)(F)F)c(C(N)=O)s3)c2c1` showed an inhibition of 0.3%.
With `CCOc1ccc2c(-c3ccnc(Nc4cc(OC)cc(C(F)(F)F)c4)n3)cnn2n1` the inhibition was 2.85%.
For `c1ccc(-c2n[nH]cc2-c2ccnc(-c3ccc(OCCn4ccnc4)cc3)c2)nc1`, the inhibition was 36.8%.
Compound `CCN1CCC(C(=O)Nc2n[nH]c3nnc(-c4cccc(F)c4F)cc23)CC1` has an inhibition of -0.72%.
With `Nc1nonc1-c1nc2cnccc2n1C1CC1` the inhibition was 9.15% and 7.62%.
`O=C1Nc2ccccc2/C1=C1\CCc2cc(O)ccc21` showed an inhibition of 7.01%.
`NC(=O)c1ccc2c(-c3ccnc(NCCCO)n3)c(-c3ccc(F)cc3)nn2c1` was tested, and the inhibition was 86.4%.
`NS(=O)(=O)c1ccc(N/N=C2\C(=O)Nc3cccc(CCc4ccncc4)c32)cc1` showed an inhibition of 0.21%.
`FC(F)(F)CNc1nccc(-c2cnn3ncccc23)n1` gave an inhibition of 5.78%.
`COc1ccc(-c2nn3ncccc3c2-c2ccnc(Nc3ccc(F)c(F)c3)n2)cc1` showed an inhibition of 81%.
`c1cnn2ncc(-c3ccnc(NCCCN4CCOCC4)n3)c2c1` showed an inhibition of 8.35%.
`COc1cc(Nc2ncc(-c3ccccc3)o2)cc(OC)c1` gave an inhibition of 5.68%.
Compound `CCS(=O)(=O)c1ccc(OC)c(Nc2ncc(-c3cccc(C(C)=O)c3)o2)c1` has an inhibition of 5.09%.
`COC(=O)Nc1nc2ccc(Oc3ccc(NC(=O)Nc4cc(C(F)(F)F)ccc4F)cc3)cc2s1` gave an inhibition of 63.7%.
`COc1ccc(Nc2ncc(-c3ccccc3)o2)cc1OC` showed an inhibition of 5.01%.
`NS(=O)(=O)c1cccc(N/C=C2\C(=O)Nc3ccccc32)c1` gave an inhibition of 13.5%.
Work on `COc1cc(N2CCN(C(C)C)CC2)ccc1Nc1nc(Nc2cccc3ncccc23)c2cc[nH]c2n1` yielded an inhibition of 2.03%.
`COc1cc(N2CCN(C(C)C)CC2)ccc1Nc1nc(Nc2cccc(F)c2C(=O)O)c2cc[nH]c2n1` gave an inhibition of 9.12%.
In the case of `CN1CCC(C(=O)Nc2n[nH]c3nc(-c4ccc(O)cc4)c(Br)cc23)CC1`, the inhibition is reported as 13% and 10.5%.
With `O=C(O[C@H]1CN[C@H](C#Cc2cc3ncnc(Nc4ccc(OCc5cccc(F)c5)c(Cl)c4)c3s2)C1)N1CCOCC1` the inhibition was 7.34%.
In the case of `CN(C)CCNC(=O)Nc1ccc(N(C)c2ccnc(Nc3ccc(CS(C)(=O)=O)cc3)n2)cc1`, the inhibition is reported as 7.04%.
With `NS(=O)(=O)c1ccc(N/N=C2\C(=O)Nc3ccc(C(=O)NCc4ccncc4)cc32)cc1` the inhibition was 6.05%.
Compound `Fc1ccc(Nc2nccc(-c3c(-c4ccc(C(F)(F)F)cc4)nn4ncccc34)n2)cc1F` has an inhibition of 8.46%.
Work on `CC1(C)CC(n2cnc(-c3ccc(F)cc3)c2-c2ccnc(N)n2)CC(C)(C)N1` yielded an inhibition of 77.6%.
Work on `Cc1c2ccc(N(C)c3ccnc(Nc4cccc(S(N)(=O)=O)c4)n3)cc2nn1C` yielded an inhibition of 17.1%.
`CN1CCC(n2cnc(-c3ccc(F)cc3)c2-c2ccnc(NCCO)n2)CC1` showed an inhibition of 86.3%.
With `CS(=O)(=O)CCNCc1ccc(-c2ccc3ncnc(Nc4ccc(OCc5ccccc5)cc4)c3c2)o1` the inhibition was 7.34%.

These compounds were tested against Mitogen-activated protein kinase 11 (Homo sapiens) (UniProt Q15759). Settings: at 0.1 µM.
Sequence of Mitogen-activated protein kinase 11 (Homo sapiens) (Q15759 whole entry): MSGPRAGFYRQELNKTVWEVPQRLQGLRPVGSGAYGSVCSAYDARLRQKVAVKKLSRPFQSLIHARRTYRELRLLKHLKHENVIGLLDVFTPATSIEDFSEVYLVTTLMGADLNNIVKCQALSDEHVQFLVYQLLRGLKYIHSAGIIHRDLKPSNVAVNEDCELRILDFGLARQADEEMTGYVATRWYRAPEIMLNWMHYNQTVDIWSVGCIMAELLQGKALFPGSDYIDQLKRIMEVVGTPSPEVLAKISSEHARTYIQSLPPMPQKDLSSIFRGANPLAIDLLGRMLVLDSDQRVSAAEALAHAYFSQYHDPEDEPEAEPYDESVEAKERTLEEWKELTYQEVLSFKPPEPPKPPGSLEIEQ
Compound `O=C(O[C@H]1CN[C@H](C#Cc2cc3ncnc(Nc4ccc5c(cnn5Cc5ccccc5)c4)c3s2)C1)N1CCOCC1` has an inhibition of 1.51%.
`Cn1c(-c2nonc2N)nc2cnccc21` was tested, and the inhibition was 3.09%.
With `Nc1ncnc2occ(-c3ccc(NC(=O)Nc4cc(C(F)(F)F)ccc4F)cc3)c12` the inhibition was 6.21% and 3.71%.
In the case of `O=C(Nc1n[nH]c2nnc(-c3cccnc3)cc12)C1CC1`, the inhibition is reported as 0.57%.
For `COc1ccc2ncn(-c3cc(O[C@H](C)c4ccccc4C(F)(F)F)c(C(N)=O)s3)c2c1`, the inhibition was -0.35%.
Compound `CCOc1ccc2c(-c3ccnc(Nc4cc(OC)cc(C(F)(F)F)c4)n3)cnn2n1` has an inhibition of -0.59%.
For `c1ccc(-c2n[nH]cc2-c2ccnc(-c3ccc(OCCn4ccnc4)cc3)c2)nc1`, the inhibition was 1.39%.
For `CCN1CCC(C(=O)Nc2n[nH]c3nnc(-c4cccc(F)c4F)cc23)CC1`, the inhibition was 0.08%.
`Nc1nonc1-c1nc2cnccc2n1C1CC1` was tested, and the inhibition was 3.95% and 1.62%.
`O=C1Nc2ccccc2/C1=C1\CCc2cc(O)ccc21` showed an inhibition of 4.9%.
With `NC(=O)c1ccc2c(-c3ccnc(NCCCO)n3)c(-c3ccc(F)cc3)nn2c1` the inhibition was 49.5%.
In the case of `NS(=O)(=O)c1ccc(N/N=C2\C(=O)Nc3cccc(CCc4ccncc4)c32)cc1`, the inhibition is reported as 1.91%.
`FC(F)(F)CNc1nccc(-c2cnn3ncccc23)n1` showed an inhibition of 3.94%.
Work on `COc1ccc(-c2nn3ncccc3c2-c2ccnc(Nc3ccc(F)c(F)c3)n2)cc1` yielded an inhibition of 11.9%.
With `c1cnn2ncc(-c3ccnc(NCCCN4CCOCC4)n3)c2c1` the inhibition was 2.39%.
`COc1cc(Nc2ncc(-c3ccccc3)o2)cc(OC)c1` was tested, and the inhibition was 2.87%.
For `CCS(=O)(=O)c1ccc(OC)c(Nc2ncc(-c3cccc(C(C)=O)c3)o2)c1`, the inhibition was 3.95%.
Work on `COC(=O)Nc1nc2ccc(Oc3ccc(NC(=O)Nc4cc(C(F)(F)F)ccc4F)cc3)cc2s1` yielded an inhibition of 7.18%.
Compound `COc1ccc(Nc2ncc(-c3ccccc3)o2)cc1OC` has an inhibition of 1.96%.
`NS(=O)(=O)c1cccc(N/C=C2\C(=O)Nc3ccccc32)c1` was tested, and the inhibition was 6.33%.
`COc1cc(N2CCN(C(C)C)CC2)ccc1Nc1nc(Nc2cccc3ncccc23)c2cc[nH]c2n1` gave an inhibition of -0.29%.
`COc1cc(N2CCN(C(C)C)CC2)ccc1Nc1nc(Nc2cccc(F)c2C(=O)O)c2cc[nH]c2n1` gave an inhibition of 3.15%.
`CN1CCC(C(=O)Nc2n[nH]c3nc(-c4ccc(O)cc4)c(Br)cc23)CC1` was tested, and the inhibition was 4.89% and 2.05%.
`O=C(O[C@H]1CN[C@H](C#Cc2cc3ncnc(Nc4ccc(OCc5cccc(F)c5)c(Cl)c4)c3s2)C1)N1CCOCC1` gave an inhibition of 5.95%.
In the case of `CN(C)CCNC(=O)Nc1ccc(N(C)c2ccnc(Nc3ccc(CS(C)(=O)=O)cc3)n2)cc1`, the inhibition is reported as 2.16%.
In the case of `NS(=O)(=O)c1ccc(N/N=C2\C(=O)Nc3ccc(C(=O)NCc4ccncc4)cc32)cc1`, the inhibition is reported as 4.53%.
Work on `Fc1ccc(Nc2nccc(-c3c(-c4ccc(C(F)(F)F)cc4)nn4ncccc34)n2)cc1F` yielded an inhibition of 1.28%.
Work on `CC1(C)CC(n2cnc(-c3ccc(F)cc3)c2-c2ccnc(N)n2)CC(C)(C)N1` yielded an inhibition of 13.6%.
For `Cc1c2ccc(N(C)c3ccnc(Nc4cccc(S(N)(=O)=O)c4)n3)cc2nn1C`, the inhibition was 7.06%.
With `CN1CCC(n2cnc(-c3ccc(F)cc3)c2-c2ccnc(NCCO)n2)CC1` the inhibition was 12.9%.
`CS(=O)(=O)CCNCc1ccc(-c2ccc3ncnc(Nc4ccc(OCc5ccccc5)cc4)c3c2)o1` was tested, and the inhibition was 2.9%.
